We go through seven molecules from PubChem BioAssay (NCI).

Some test systems named below: NCI-H23 lung; NCI-H226 lung; NCI-H322M lung; HOP-62 NSCLC; NCI-H460 lung; HOP-92 NSCLC; NCI-H522 lung; A549/ATCC NSCLC; 786-0 renal; COLO 205 colon; DU-145 prostate; K-562 leukemia; MALME-3M melanoma; MDA-MB-231 breast; RXF 393 renal; SF-268 CNS; SF-295 CNS; SF-539 CNS; UACC-257 melanoma; M14 melanoma.
Common to all, as to experiment: NCI-60 one-dose screen, 48 h (100 = growth as untreated, 0 = no growth, -100 = all killed)
Conditions in all cases: 10 µM unless noted

About 83,000 compounds went through this panel and 20% of them were active in at least one assay; those are over-represented in the sample as a whole.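 96-well plates, one dose, 48 hours. Percent growth reported; active if below 10.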 A number with no mark means an inactive call. Calls of active or inactive are those of the source.

Consider `COc1cccc(-c2cn3nc(-c4cn(C)c5ccccc45)sc3n2)c1`, for which the growth was 90% with NCI-H23 lung; 89.6% in the experiment on NCI-H226 lung; 96.9% in the experiment with NCI-H322M lung; 96.5% in the experiment with HOP-62 NSCLC; 101% in the experiment with NCI-H460 lung; 81.8% in the experiment with HOP-92 NSCLC. Also, the growth in the experiment on NCI-H522 lung is 67.6%; with A549/ATCC NSCLC it was 94.6%; with 786-0 renal, 104%; with COLO 205 colon, 108%; in the experiment with DU-145 prostate it was 106%; with K-562 leukemia, 48%. Besides, the growth in the experiment with MALME-3M melanoma was 84.1%; in the experiment on MDA-MB-231 breast, 85.6%; in the experiment on RXF 393 renal, 104%; in the experiment with SF-268 CNS it was 94.8%; with SF-295 CNS, 96.3%; in the experiment on SF-539 CNS, 94%. The growth in the experiment on UACC-257 melanoma was 97.5%; with M14 melanoma it was 84.3%.

As to `N=C(N)c1ccc(-c2ccc(-c3cc(Cl)cc(Cl)c3)s2)s1`, the growth with NCI-H23 lung is -49.5% (active); with NCI-H226 lung it was 90.8%; in the experiment with NCI-H322M lung it was -44.7% (active); with HOP-62 NSCLC it was -28.3% (active); in the experiment on NCI-H460 lung it was -33.9% (active); in the experiment with HOP-92 NSCLC, 50.2%. Further, the growth is -70.6% (active) in the experiment with NCI-H522 lung; -52.8% (active) with A549/ATCC NSCLC; -74.5% (active) in the experiment on 786-0 renal; -75.4% (active) in the experiment on COLO 205 colon; -72.2% (active) in the experiment with DU-145 prostate; -52.5% (active) in the experiment on K-562 leukemia. The growth in the experiment with MALME-3M melanoma was -13.1% (active); with MDA-MB-231 breast, -55.1% (active); in the experiment on RXF 393 renal, -84.2% (active); with SF-268 CNS, -43.8% (active); with SF-295 CNS it was -69.8% (active); in the experiment on SF-539 CNS it was -60.6% (active). The values for the growth in the experiment with UACC-257 melanoma and with M14 melanoma were -46.3% (active) and 1.55% (active), respectively.

As to `CCOC(=O)c1c(C)nc2c(c1N)C(=O)C(=O)N2Cc1ccc(OC)cc1`, the growth in the experiment with NCI-H23 lung is 59.6%; in the experiment with NCI-H226 lung, 90.8%; in the experiment on NCI-H322M lung, 99.5%; with HOP-62 NSCLC it was 40.1%; in the experiment on NCI-H460 lung it was 101%; in the experiment on HOP-92 NSCLC, 39.6%. Further, the growth was 41.3% in the experiment with NCI-H522 lung; 88% in the experiment on A549/ATCC NSCLC; 39.7% in the experiment with 786-0 renal; 123% in the experiment with COLO 205 colon; 84.7% with DU-145 prostate; 28.8% in the experiment on K-562 leukemia. For the same molecule, the growth in the experiment on MALME-3M melanoma was 58.7%; in the experiment on MDA-MB-231 breast, 79.7%; in the experiment with RXF 393 renal, 87.9%; with SF-268 CNS, 64.7%; in the experiment with SF-295 CNS, 74.3%; with SF-539 CNS, 45.5%. Further, the growth in the experiment on UACC-257 melanoma was 76.2%; with M14 melanoma, 68.8%.

Consider `Nc1[nH]nc2nc(-c3ccccc3)n3c4ccccc4nc3c12`, for which the growth in the experiment on NCI-H23 lung was 99.9%; with NCI-H226 lung, 95.6%; in the experiment with NCI-H322M lung, 93%; in the experiment with HOP-62 NSCLC, 95.7%; with NCI-H460 lung it was 93%; in the experiment with HOP-92 NSCLC, 122%. Moreover, the growth with NCI-H522 lung was 82.7%; in the experiment on A549/ATCC NSCLC, 101%; in the experiment with 786-0 renal it was 106%; in the experiment with COLO 205 colon, 112%; in the experiment with DU-145 prostate, 117%; in the experiment on K-562 leukemia it was 106%. Also, the growth with MALME-3M melanoma is 108%; in the experiment with MDA-MB-231 breast, 97.9%; in the experiment on RXF 393 renal, 93.9%; in the experiment with SF-268 CNS, 107%; in the experiment with SF-295 CNS, 93.2%; with SF-539 CNS, 103%. In addition, the growth with UACC-257 melanoma was 105%; in the experiment on M14 melanoma it was 99.5%.

For `O=C1/C(=C/c2c[nH]c(=O)[nH]c2=O)SC(=S)N1Cc1ccccc1`, the growth was 96.4% in the experiment with NCI-H23 lung; 102% in the experiment with NCI-H226 lung; 95.1% with NCI-H322M lung; 101% in the experiment on HOP-62 NSCLC; 105% in the experiment on NCI-H460 lung; 98.5% with HOP-92 NSCLC. Besides, the growth with NCI-H522 lung is 90.7%; in the experiment on A549/ATCC NSCLC, 101%; in the experiment on 786-0 renal it was 100%; in the experiment on COLO 205 colon, 88.2%; in the experiment with DU-145 prostate it was 102%; with K-562 leukemia it was 101%. For the same molecule, the growth was 97.6% with MALME-3M melanoma; 101% in the experiment with MDA-MB-231 breast; 110% in the experiment on RXF 393 renal; 95.2% in the experiment with SF-268 CNS; 102% in the experiment with SF-295 CNS; 96.9% in the experiment with SF-539 CNS. Further, the growth is 104% in the experiment on UACC-257 melanoma and 98.8% in the experiment on M14 melanoma.

Turning to `O=c1c2ccccc2n(C[C@H]2CO2)c2ccccc12`, the growth in the experiment with NCI-H23 lung was -58.2% (active); in the experiment with NCI-H226 lung it was 51.4%; in the experiment with NCI-H322M lung it was 20%; in the experiment with HOP-62 NSCLC, -12.8% (active); with NCI-H460 lung it was -40.5% (active); in the experiment on HOP-92 NSCLC it was -3.5% (active). Besides, the growth with NCI-H522 lung is -37.5% (active); in the experiment with A549/ATCC NSCLC, -37.2% (active); in the experiment with 786-0 renal, -14.1% (active); in the experiment on COLO 205 colon, 2.46% (active); in the experiment with DU-145 prostate, 2.26% (active); in the experiment with K-562 leukemia, 8.2% (active). The growth with MALME-3M melanoma is -74.3% (active); in the experiment with MDA-MB-231 breast it was 5.95% (active); in the experiment with RXF 393 renal, -67.1% (active); with SF-268 CNS, -8.61% (active); with SF-295 CNS, 5.39% (active); in the experiment with SF-539 CNS it was -22.1% (active). In addition, the growth with UACC-257 melanoma was -10.1% (active); in the experiment with M14 melanoma, 6.45% (active).

On to `O=CCCCOCc1ccccc1`, for which the growth in the experiment on NCI-H23 lung is 96.4%; in the experiment on NCI-H226 lung it was 96.5%; in the experiment with NCI-H322M lung, 110%; in the experiment with HOP-62 NSCLC, 93.2%; in the experiment with NCI-H460 lung, 107%; in the experiment with HOP-92 NSCLC, 90.6%. Besides, the growth was 88.5% with NCI-H522 lung; 95.3% in the experiment with A549/ATCC NSCLC; 98.4% with 786-0 renal; 109% in the experiment on COLO 205 colon; 102% in the experiment on DU-145 prostate; 104% in the experiment on K-562 leukemia. The growth is 95.8% in the experiment on MALME-3M melanoma; 101% with MDA-MB-231 breast; 113% with RXF 393 renal; 103% in the experiment with SF-268 CNS; 95.1% with SF-295 CNS; 101% in the experiment on SF-539 CNS. In addition, the growth in the experiment on UACC-257 melanoma is 103%; with M14 melanoma, 96.4%.
